HT1080 IDH1KD tx – HT-1080 IDH1 knockdown cell toxicity (counter line) | HT-1080 IDH1 knockdown viability, ATP luminescence, 48 h | 360,000 tested, 2% active | AID 686971 | Potency, µM (highest dose often 46.1 µM), for the others: top-dose activity, negative = toxicity, most hits filed as cytotoxic;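 also: potency is read from the fitted curve at half-maximal effect; 0% = DMSO wells and -100% = cell-free medium wells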
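Luminescent ATP read-out (CellTiter-Glo, 10 min at room temperature) after 48 h compound exposure at 37 °C gave viability of IDH1-knockdown HT-1080 cells. Activity was normalised to DMSO and cell-free wells, then fitted as concentration-response curves.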
DT40 TDP1 CPT – growth inhibition of DT40 Tdp1-/-;hTDP1 cells with camptothecin (screen for TDP1 inhibitors) | Potency, µM (series often up to 46.2 µM), for the others: at the highest dose activity change, negative = growth inhibition, usual class: inhibitors | AID 686979 | chicken DT40 Tdp1-/-;hTDP1 cells + 20 nM CPT, ATP luminescence, 48 h | 420,000 tested, 12% active; also: potency is read from the fitted curve at half-maximal effect; nearly all actives have a fitted effect of over 55% in size
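Chicken DT40 Tdp1-/- cells stably complemented with human TDP1 were seeded at 400 cells/well in medium containing 20 nM camptothecin, exposed to pin-transferred compounds, and grown at 37 °C for at least 48 hr. Viability was read as ATP luminescence.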
IL-1B inflam inh – inhibitors of inflammasome signaling (IL-1 beta secretion). THP-1 LPS/ATP IL-1B secretion, AlphaLISA, 16 h; stronger effect = lower value. activity change, % at 57.5 µM. 360,000 tested, 4.7% active. AID 743279; in the data active = activity change below about -50%; inconclusive = mostly about -30% to -49%
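THP-1 cells pretreated 1 hr with compounds (up to 57.5 uM final), then stimulated with LPS (250 ng/mL final) plus ATP (1.25 mM final); secreted IL-1B measured by AlphaLISA after 16 hr, decreased signal indicating inhibition.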
uPA surface inh – blocks generation of uPA at the cell surface | cell surface uPA generation assay, qHTS | Potency, µM (series often up to 38.3 µM), inactives show at the highest dose activity change, negative = inhibition, hits mostly inhibitors | 330,000 tested, 0.31% active; active = well fitted inhibition curve with a large enough effect; inconclusive = small, poorly fitted or top-dose-only effect; inactive = no such curve, though single readings can be large or run the other way; tested in mouse RAW 264.7 cells; also: potency is read from the fitted curve at half-maximal effect; nearly all actives have a fitted effect of over 55% in size
TDP1 cell noCPT – qHTS for Inhibitors of human tyrosyl-DNA phosphodiesterase 1 (TDP1): qHTS in cells in absence of CPT; DT40 Tdp1-/- hTDP1 cells, no CPT, ATP luminescence, 48 h; AID 686978, 2013; 420,000 tested, 15% active; Potency, µM (titrated, usually from 46.2 µM), without a hit: top-dose activity change, negative = growth inhibition, actives largely listed as inhibitors; also: potency is read from the fitted curve at half-maximal effect; nearly all actives have a fitted effect of over 55% in size
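A cellular qHTS used chicken DT40 cells lacking endogenous Tdp1 but carrying stably transfected human TDP1. Compounds were applied without camptothecin, and cell growth kinetics were judged by ATP-dependent luminescence after ≥48 hr.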
HT1080-NT tox – kills 2HG-producing HT-1080-NT fibrosarcoma cells. HT-1080-NT fibrosarcoma viability, CellTiter-Glo ATP luminescence, 48 h. Potency, µM (top dose mostly 46.1 µM), for inactives: at the highest dose activity, negative = less viability, most hits filed as cytotoxic. 360,000 tested, 1.6% active. AID 686970;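 also: NT is the 2HG producing partner of a matched IDH1 knockdown line; potency is read from the fitted curve at half-maximal effect; 0% = DMSO-treated cells and -100% = media-only wells without cells; nearly all actives have a fitted effect of over 55% in size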
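Toxicity toward the 2HG-producing NT line was scored as %Activity, normalised to DMSO and no-cell wells, from CellTiter-Glo luminescence after 48 hours' treatment.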
The depositor's hits bear a star; ? = inconclusive; nt = not tested or not shown; [ ] = dose if it differs, or a comment. In the library only some 19% were active in any assay of this set; here they are far more common. Unless noted, calls follow the shape of the dose curve; as a rule, active = well fitted curve in the direction sought with a large enough effect; inconclusive = small, poorly fitted or top-dose-only effect, or another doubt; inactive = no such curve, though single readings can be large; an effect the other way counts as inactive or inconclusive. Unless noted, % is scaled to controls: 0 for no effect and ±100 for the full control effect.

SMILES	HT1080 IDH1KD tx	DT40 TDP1 CPT	IL-1B inflam inh	uPA surface inh	TDP1 cell noCPT	HT1080-NT tox
O=C(Nc1ccccc1)N(Cc1cccc(Cl)c1)c1ccccn1	nt	23µM*	nt	nt	?	nt
Cc1ccc(C2CC(=O)C=C(Nc3ccc(Cl)cc3)C2)cc1 (stereo not given)	4%	?	17	-5%	?	0%
CCCNC(=O)CSc1nnc(NC(=O)C2CC(=O)N(c3ccccc3OC)C2)s1 (stereo not given)	9%	-11%	24	nt	3%	-1%
Cc1ccc(NC(=O)CSc2ccc(-c3ccccn3)nn2)cc1	?	?	122	-1%	?	?
O=C(CN1CCN(S(=O)(=O)c2cccc(F)c2)CC1)Nc1ccnn1C1CCCC1	2%	-26%	0	2%	-11%	-5%
CCOC(=O)C1(C)CCCN(C(=O)c2ccc(OC(F)F)cc2)C1 (stereo not given)	8%	-20%	19	nt	-24%	25%
OCC1(CCCc2ccccc2)CCN(C2CCSCC2)CC1	-3%	-17%	-70*	-2%	-23%	-3%
Cc1ccccc1-c1cc2nc(NCc3ccc4occc4c3)n(C)c(=O)c2s1	23%	18µM*	-10	nt	?	23%
O=C(CCN1CCN(c2ccccc2)CC1)N/N=C/c1ccc([N+](=O)[O-])o1	?	10µM*	28	-11%	?	-13%
CC(C)Cn1c(=O)c2ccccc2n2c(CCC(=O)NCC3CCCO3)nnc12 (stereo not given)	8%	-4%	24	2%	8%	-5%
COC(=O)[C@@]12C[C@@H](CC(=O)NCC3CCCCC3)C(=O)N(Cc3cccc4ccccc34)C1=CCC(C)(C)C2	24%	21µM*	16	nt	16µM*	10%
CCc1cccc(NC(=O)c2sc3nc[nH]c(=O)c3c2C)c1	nt	?	nt	nt	21µM*	nt
COc1cccc(C(C)NC(=O)Nc2ccccc2Cl)c1 (stereo not given)	-11%	21µM*	6	-9%	?	-4%
COc1cccc(CC(=O)Nc2ccc3nc(C)sc3c2)c1	9%	?	33	5%	13µM*	19%
COc1ccccc1C1=NOC(COc2ccc3c(C)cc(=O)oc3c2)C1 (stereo not given)	0.73µM*	0.82µM*	14	-16%	0.82µM*	0.92µM*
CCCc1cc(C(=O)OC)c(NC(=O)c2cc(C)on2)s1	11%	-12%	-15	3%	-16%	7%
NNC(=O)c1[nH]c2ccc(Br)cc2c1-c1ccccc1	15µM*	?	14	-16%	23µM*	9.2µM*
CN(c1ccccc1)S(=O)(=O)c1cccc(NC(=O)CCNC(=O)c2ccc(Cl)cc2)c1	-18%	23µM*	-13	-8%	?	-11%
CC(C)Cc1nnc(NC(=O)CCC(=O)Nc2ccc(Cl)cc2)s1	-6%	14%	8	1%	-17%	9%
COC(=O)[C@]12CCCCC=C1N(CCc1ccc(OC)c(OC)c1)C(=O)[C@H](CC(=O)NCC1CCCCC1)C2	-17%	?	?	nt	?	-14%
COc1ccc(OC)c(-c2ccnc(-n3ncc(C(=O)N(C)CCc4ccccn4)c3C)n2)c1	nt	-10%[9.04 µM]	nt	nt	-13%	nt
O=C(Nc1ccc(OC(F)F)c(Cl)c1)C(c1ccccc1)c1ccccc1	16µM*	?	-62*	-15%	18µM*	?
CCN(CC)C(=O)Cn1cc(C(=O)C(=O)N2CCN(c3ccc(OC)cc3)CC2)c2ccccc21	3%	-13%	-12	2%	9%	8%
O=C(c1cccc(S(=O)(=O)N2CCN(c3ccc(F)cc3)CC2)c1)N1CCN(c2ccccc2O)CC1	-25%	?	?	-27%	?	-7%
COC(=O)[C@]12CCCCC=C1N(CCc1ccc(OC)c(OC)c1)C(=O)[C@H](CC(=O)NCc1cccc(C(F)(F)F)c1)C2	?	?	-5	nt	16µM*	?
SMILES	HT1080 IDH1KD tx	DT40 TDP1 CPT	IL-1B inflam inh	uPA surface inh	TDP1 cell noCPT	HT1080-NT tox
CCCN1Cc2cccc(C(=O)Nc3ccccc3C(=O)OC)c2C1=O	nt	23µM*	nt	nt	16µM*	nt
C[C@@H]1COC(=O)[C@H](Cc2ccc(F)cc2)CC/C=C\C[C@@H](CC(=O)NCCO)C(=O)N1	16%	1%	19	-7%	-6%	20%
Cc1nc(N2CCCCC2)sc1C(=O)c1cccc([N+](=O)[O-])c1	0%	?	-103*	-6%	?	-12%
CCOc1ccccc1NC(=O)c1nnn(CC(=O)Nc2ccc3c(c2)OCO3)c1N	-9%	0%	-8	5%	11%	1%
CCN1CCN(c2ccc(S(=O)(=O)N3CCCCC3)cc2NC(=O)c2cc3ccccc3o2)CC1	3%	?	-7	-5%	16µM*	3%
CCOC(=O)N1CCC(N2Cc3cccc(C(=O)Nc4ccc(CC)cc4)c3C2=O)CC1	-15%	?	-70*	2%	?	-12%
CCOC(=O)CSc1cc(CS(=O)c2ccc(Cl)cc2)nc(-c2ccccc2)n1 (stereo not given)	-2%[9.24 µM]	?	0	15%	?	0%
CCOc1ccc(N(CC(=O)NN=C2CCCC2)S(C)(=O)=O)cc1	17%	4%	6	-14%	0%	13%
CC(C)C1C(C#N)=C(N)Oc2n[nH]c(-c3ccccc3)c21 (stereo not given)	1%	-29%	-12	2%	?	-1%
CN1CCN(c2nc(-c3cccs3)nc3ccccc23)CC1	-22%	?	-59*	?	?	?
CC(OC(=O)CN1C(=O)c2ccccc2C1=O)C(=O)NC1CCCC1 (stereo not given)	0%	17%	15	0%	6%	-1%
CCN(CC)S(=O)(=O)c1ccc(/C=C/C(=O)OCC(=O)NCc2cccs2)cc1	-14%	21µM*	11	-3%	?	-4%
CCOC(=O)C1CCN(C(=O)CN2C(=O)CSc3ccc(S(=O)(=O)N4CCOCC4)cc32)CC1	10%	-6%	-6	-28%	13%	-1%
O=C(C[n+]1cccc(C(=O)N/N=C/c2cccc([N+](=O)[O-])c2)c1)c1ccccc1	10%	-1%	2	-1%	-22%	4%
O=C(c1cccc([N+](=O)[O-])c1)N1CCN(c2ncccn2)CC1	0%	2%	1	7%	-7%	0%
CN(CC1COc2ccccc2O1)C(=O)c1ccc(Cl)c(S(=O)(=O)N2CCCCCC2)c1 (stereo not given)	-4%	16µM*	5	11%	?	1%[9.24 µM]
CC1(C)CN(C(Cc2ccccc2)C(N)=O)C1=O (stereo not given)	2%	0%	24	3%	13%	9%

Source: PubChem
